# In all, about 69,000 compounds went through this assay and about 8,600 (12%) showed an effect of 50% or more. The sample as a whole holds a higher share of strong results than the screen did.
# Tested on: Plasmodium berghei
# Assay: Screen against P. berghei liver stage (PbLuc), transformed with Luciferase, at 10uM
# Assay type: functional, HepG2
# Conditions: tested at 10 uM
row,Compound,INHIBITION [%]
1,O=C(C[C@@H]1COC[C@H]2CN(C3CCCC3)C[C@@H]12)N1CCCCO1,57.1
2,Cc1ccnc(C2CN(Cc3cnn(-c4ccccc4C(=O)O)c3)C2)n1,14.5375
3,CCOc1cc(CNCC2CN(C3CC3)CCO2)ccc1OC (stereo not drawn),22.3
4,CC(=O)c1ccc(-n2c(C)cn(CCS(C)(=O)=O)c2=O)cc1,55.6
5,COC(=O)CN(C(=O)c1cc(C(C)C)no1)c1cccc(F)c1,7.38
6,CC(C)Cc1cc(CN2C[C@@H]3CC[C@H]2CN(Cc2cscn2)C3)n[nH]1,39.9
7,COC(=O)CN1CCCn2nc(CCC(=O)N3CCCC3)cc2C1,32.4
8,CN(C)c1nc(N)nc(CN2CCCC2c2ccsc2)n1 (stereo not drawn),25.5
9,CN(C)c1cccc(C(=O)N2C[C@@H]3CC[C@H]2CN(C(=O)C2CCC2)C3)c1,50.3
10,O=C(NC1CCCc2nc(N3CCCCC3)ncc21)C1CCCC1 (stereo not drawn),40
11,CN1CCN(CCOc2ccc(NC(=O)c3ccc[nH]3)cc2)CC1,-23.5
12,CCC1=N[C@@]2(CC[C@@H]3CN(C(=O)NCc4cccc(F)c4)C[C@@H]32)C(=O)N1,39.2
13,Cc1noc(-c2cccnc2N(C)Cc2cc(C)on2)n1,50.8
14,CCC[C@H]1CN(Cc2nccn2C)C[C@@H]1NC(=O)C1(COC)CCC1,31.2
15,COCc1ccccc1CNC(=O)CN1CCC2(CCOC2)C1 (stereo not drawn),68.4
16,CC(=O)c1ccc(-c2cnn(CC(=O)Nc3ccnn3C)c2)nc1,46.1
17,CC(NC(=O)CCn1cccn1)c1ccc(-n2ccnn2)cc1 (stereo not drawn),10
18,CNC(=O)C1(CCCc2ccccn2)CN(Cc2scnc2C)C1,30.4
19,CCCn1nnnc1CN(CC)CC1COc2ccccc2O1 (stereo not drawn),45.9
20,Cc1noc(C)c1-c1ccc(C2CCCN2C(=O)c2ccncn2)nc1 (stereo not drawn),61.7
21,Cn1c(=O)oc2ccc(NC(=O)N3CCSCC3)cc21,24.7
22,CNc1c(NCc2ccco2)c(=O)c1=O,33.5
23,CCc1c(C)nc2cc(C3CCN(CCc4ccccc4)C3)nn2c1O (stereo not drawn),83.3
24,CN(C)CCn1c2c(ccc1=O)CC(NCc1cccnc1)CC2 (stereo not drawn),34.9
25,Cc1ccc(CN(CC(=O)N2CCOC(C)C2)C2CC2)cc1 (stereo not drawn),-59.4
26,CN(C)C(=O)CO[C@H]1CN(Cc2ccsc2)[C@@H]2COC[C@H]12,-0.284
27,Cc1ccc(-n2c(SCC(=O)O)nnc2-c2ccccc2)cc1,-12.9

row,Compound,INHIBITION [%]
1,Cc1ccc(C(=O)N2CCC3(CCC(=O)N(CCCO)C3)CC2)c(O)c1,-45
2,CNC(=O)c1cccc(Nc2cnn(C)c2)c1,23.6
3,Cn1ncc2c1CCCC2NCc1cccc(C(F)(F)F)c1 (stereo not drawn),89.1
4,Cc1cccc(C)c1NC(=O)c1n[nH]c(-n2cnnc2)n1,19.6
5,Cc1nc(CN2CCc3ccc(S(N)(=O)=O)cc32)oc1C,-24
6,O=C(Cc1cccs1)N1CCn2cc(Cn3cccn3)nc2C1,-2.72
7,CC(=O)N1CCC2(C1)CN(C(=O)C1CCOC1)C2 (stereo not drawn),9.97
8,O=C(NCC1CC1)[C@H]1C[C@@H]2CCN(Cc3nccs3)C[C@@H]2O1,25
9,CCO[C@@H]1C[C@H]2CN(S(=O)(=O)c3cccs3)CCN2C1,57.1
10,CCc1ccc(Cn2nccc2NC(=O)C2CCS(=O)(=O)C2)cc1 (stereo not drawn),11.8
11,O=C1CCCCN1CCc1nc(-c2cccnn2)no1,52.9
12,CN(CCc1ccccn1)C(=O)C1Cc2ccccc2CN1C (stereo not drawn),20
13,CS(=O)(=O)c1ccc2c(c1)N(C(=O)Cc1ccc(F)cc1)CCC2,47.7
14,Cn1cc(-c2cc(C(F)F)n3nc(CCC(=O)O)nc3n2)cn1,-24.1
15,CCOCC1c2c(ncn2C(C)C)CCN1C(=O)C1CC1 (stereo not drawn),76.4
16,COc1cccc(CN2CCCCCC2c2cccc(F)c2)c1O (stereo not drawn),-0.29
17,Cc1cn(Cc2ccc(F)cc2)nc1N,-46.4
18,CN(Cc1ccccc1)c1ccc(C(F)(F)F)cn1,38.6
19,CC(O)CCN(C)C(=O)Nc1cc(F)cc(Br)c1 (stereo not drawn),42.6
20,C[C@H]1CN(Cc2cccc(F)c2)C[C@@]12CCN(CC(=O)N(C)C)C2=O,19.8
21,O=C(NCCN1CCNC1=O)c1cnc(-c2cccnc2)nc1,15.64
22,COc1ccc(-c2n[nH]cc2CNC2CCN(C3CC3)CC2)cc1,-39.6
23,CCc1ncc(CN2C[C@@H]3CC[C@H]2CN(C(=O)C2CCC2)C3)cn1,62.6
24,COCCNC(=O)c1cc(S(=O)(=O)N2CCCCCC2)cs1,45.6
25,N#Cc1cccc(CN2C(=O)c3ccccc3CS2(=O)=O)c1,-0.85
26,CN1CCN(Cc2ccccc2CNC(=O)c2ccc(Br)cc2)CC1,33.2

# Reference: ChEMBL document CHEMBL4513216, “Probing the Open Global Health Chemical Diversity Library for Multistage-Active Starting Points for Next-Generation Antimalarials” (ACS Infect Dis, 2020)
